Assay results published in PubChem BioAssay AID1851 (National Center for Advancing Translational Sciences (NCATS), 2009).
Where “and” joins values, the source holds several entries; their conditions need not be identical. Identical values can stand only once. The whole screen tested about 16,000 compounds, of which about 5,700 (36%) were called active. Roughly 24% stayed inconclusive and do not appear here. The list shows a part of the results. Values without a mark were called inactive. The call rests on the fitted dose curve; in most records, active means well fitted curve in the direction sought with a large enough effect; inconclusive means small, poorly fitted or top-dose-only effect, or effect the other way; inactive means no such curve, though single readings can be large or run the other way.

target: Cytochrome P450 1A2 (Homo sapiens) (UniProt P05177); test: Cytochrome panel assay with activity outcomes; details: recombinant CYP, pro-luciferin dealkylation, luminescence, p450-cyp1a2; series mostly up to 57.1 µM
On the % scale 0 is the no-effect control and ±100 the full control effect.

Cytochrome P450 1A2 (Homo sapiens), sequence (P05177 whole entry, looked up): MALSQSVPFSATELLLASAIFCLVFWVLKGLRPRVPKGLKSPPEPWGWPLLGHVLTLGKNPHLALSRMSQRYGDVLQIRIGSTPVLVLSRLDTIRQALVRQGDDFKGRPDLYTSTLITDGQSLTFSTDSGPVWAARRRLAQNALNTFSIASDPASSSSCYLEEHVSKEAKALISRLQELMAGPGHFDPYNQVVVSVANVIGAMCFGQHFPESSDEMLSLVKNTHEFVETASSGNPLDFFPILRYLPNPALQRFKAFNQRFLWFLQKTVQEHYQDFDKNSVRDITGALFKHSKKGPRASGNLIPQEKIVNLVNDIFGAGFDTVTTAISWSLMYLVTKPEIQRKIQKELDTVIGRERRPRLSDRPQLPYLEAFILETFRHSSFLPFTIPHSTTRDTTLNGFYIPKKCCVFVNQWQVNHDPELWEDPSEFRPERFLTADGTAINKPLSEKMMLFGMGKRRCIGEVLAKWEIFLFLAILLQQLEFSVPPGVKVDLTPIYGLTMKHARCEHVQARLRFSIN

| SMILES | AC50 | activity, negative = inhibition |
| --- | --- | --- |
| O=c1cnc2cnc(Oc3cccc(Cl)c3)nc2n1C1CC1 | 2.51 µM (active) | – |
| CC1(C)CCCN(C(=O)N2c3ccccc3Sc3ccccc32)C1 | inactive | – |
| COn1c(SCc2cccc(Cl)c2)nc2ccccc2c1=O | 1.26 µM (active) | – |
| CCn1cc(C(=O)O)c(=O)c2cc(F)c(N3CCNCC3)nc21 | inactive | – |
| O=C(NCc1cccnc1)C1COc2ccccc2O1 (configuration not stated) | 15.8 µM (active) | – |
| CO/N=C/c1ccc(N2CCN(C(=O)c3ccc(Cl)cc3Cl)CC2)c([N+](=O)[O-])c1 | inactive | – |
| CN(C)c1ncc2ncc(=O)n(C3CC3)c2n1 | 3.16 µM (active) | – |
| COCc1c(C(=O)OCC(=O)N2c3ccccc3NC(=O)C2(C)C)oc2ccccc12 | 0.562 µM (active) | – |
| CC(=O)Nc1ccc(NC(=O)Cn2c(-c3ccc(F)cc3)cnc2SCC(=O)Nc2c(C)cccc2C)cc1 | inactive | – |
| CCOc1ccc(/C(O)=C2/C(=O)C(=O)N(CCOCCO)C2c2cccnc2)cc1 (configuration not stated) | inactive | – |
| CN(Cc1ccco1)c1nc(-c2ccccc2C(F)(F)F)nc2ccccc12 | 2 µM (active) | – |
| Cc1cc(C)n(-c2ccc(Cl)c(C(=O)O)n2)n1 | inactive | – |
| O=C(NCc1ccccc1)c1ccc2c(c1)C(=O)N(CC1CCCO1)C2=O (configuration not stated) | inactive | – |
| O=C(O)CCC(=O)N1CCN(c2ccccn2)CC1 | inactive | – |
| CC(C)NC[C@H](O)c1ccc(NS(C)(=O)=O)cc1 | inactive | – |
| CN1CCC(=C2c3ccccc3C=Cc3ccccc32)CC1 | inactive | – |
| Fc1ccc(SCCc2ccncc2)cc1 | 0.562 µM (active) | – |
| CN(C)CCCNc1c(C(=O)O)cnc2c1cnn2C | inactive | – |
| COc1cccc(-c2cncnc2NCc2cccnc2)c1 | 0.794 µM (active) | – |
| CN(C(=O)c1cnc(N2CCN(c3ncccn3)CC2)c2ccccc12)c1ccc(Cl)cc1 | 15.8 µM (active) | – |
| Cc1ncn(-c2ccccc2O)c1C | 0.794 µM (active) | – |
| CCCC[C@]1(C2CCCC2)Cc2cc(OCC(=O)O)c(Cl)c(Cl)c2C1=O | inactive | – |
| CS(=O)(=O)N1CCC[C@@]2(CCN(C(=O)Nc3cccc(C#N)c3)C2)C1 | inactive | – |
| C/C(=N/Nc1ccc2ccccc2n1)c1ccccc1O | 1.58 µM (active) | – |
| COCCNC(=O)CSc1ncnc2sccc12 | inactive | – |

| SMILES | AC50 | activity, negative = inhibition |
| --- | --- | --- |
| C=CCN(CC=C)C(=S)NC(=O)c1ccc(OC)c(Br)c1 | 0.562 µM (active) | – |
| CS(=O)(=O)Nc1cccc(-c2nccc(-n3ccnc3)n2)c1 | 0.2 µM (active) | – |
| CS(=O)(=O)N1CCC[C@@]2(CCN(c3ccccn3)C2)C1 | inactive | – |
| COCCN(C(=O)c1ccco1)c1nnc(-c2ccc(OC)cc2)s1 | 15.8 µM (active) | – |
| COC(=O)C/C=C\[C@@H](C)[C@@H](/C=N\O[C@@H](C)c1cc(-c2c(C)cc(C)cc2C)no1)OC | – | -3.54% [at 11.4 µM] |
| COC(=O)N1CCC2(CCN(Cc3ccccc3OC)CC2)CC1 | inactive | – |
| CN(C)CCC=C1c2ccccc2C=Cc2ccccc21 | inactive | – |
| Cc1cnc(CNc2ccnc(-c3cccc(C#N)c3)n2)cn1 | 1.26 µM (active) | – |
| COc1ccc2c(c1OC)C(=O)OC2[C@H]1c2c(cc3c(c2OC)OCO3)CCN1C (some centres not stated) | inactive | – |
| CCn1c(C)cc(/C=C2\NC(=O)N(Cc3ccc(Cl)cc3)C2=O)c1C | 0.355 µM (active) | – |
| Nc1nc2c(ncn2[C@@H]2C=C[C@@H](CO)C2)c(=O)[nH]1 | – | -4.34% [at 11.4 µM] |
| CN(C)C=Nc1ccc2nn(-c3ccccc3)nc2c1 | 0.708 µM (active) | – |
| CCOC(=O)Cc1cc(=O)n2[nH]c(C)c(-c3ccccc3)c2n1 | 12.6 µM (active) | – |
| OCCNc1nc2ccccc2[nH]1 | inactive | – |
| CC(N)=NCc1cccc(CN)c1 | inactive | – |
| COc1cccc(OC)c1OCCNC[C@@H]1COc2ccccc2O1 | 12.6 µM (active) and 25.1 µM (active) | – |
| Cc1cccc(NC(=S)NNC(=O)CC(C)O)c1C (configuration not stated) | inactive | – |
| N#Cc1ccc(-c2ccc(F)cc2)nc1Oc1ccc(Cl)c(Cl)c1 | 1 µM (active) | – |
| Cc1noc(C)c1C(=O)N1CCC2(CCCN(Cc3nccs3)C2)CC1 | inactive | – |
| CN(C(=S)NC(=O)c1ccccc1Br)C1CCCCC1 | 14.1 µM (active) | – |
| Cc1ccc2nc(-c3cccnc3)oc2c1 | 5.01 µM (active) | – |
| CC(=O)N(CC(=O)O)c1ccccc1C(=O)O | inactive | – |
| CCOc1cc(CNCCCN2CCOCC2)cc(Br)c1OCC(=O)Nc1cccc(C(F)(F)F)c1 | inactive | – |
| Cc1nnsc1SCC(=O)O | inactive | – |
| COc1ccc(NC(=O)CSc2nnc(CNC(=O)c3ccco3)n2-c2ccccc2OC)cc1 | inactive | – |

| SMILES | AC50 | activity, negative = inhibition |
| --- | --- | --- |
| CC(C)(C)n1nnnc1C(c1cccnc1)N(Cc1ccccc1)Cc1ccco1 (configuration not stated) | inactive | – |
| COc1ccc(OC)c2[nH]c(=O)c(CCNC(=O)c3ccc(S(=O)(=O)N(C)C)cc3)cc12 | inactive | – |
| COc1ccc2[nH]cc(CCNc3ncnc4ccc(-c5ccoc5)cc34)c2c1 | 0.316 µM (active) | – |
| CCOC(=O)c1c(NC(=O)CSc2nnc(C)s2)sc2c1CCCCC2 | 8.91 µM (active) | – |
| COc1ccc(-c2nc3c([nH]2)c(=O)n(C)c(=O)n3C)c(OC)c1 | 2 µM (active) | – |
| CCOC(=O)/C(C#N)=C\c1ccc(OCC(=O)Nc2ccc(C)cc2C)c(OC)c1 | inactive | – |
| Cc1nc(-c2cccnc2)sc1C(=O)Nc1ccc(F)cc1F | 4.47 µM (active) | – |
| O=C(Cc1c[nH]c2ccccc12)OCC(=O)c1ccccc1 | 12.6 µM (active) | – |
| Cn1c(=O)c2c(nc(Cc3ccccc3)n2CC(=O)O)n(C)c1=O | – | -13.2% [at 2.29 µM] |
| COc1ccc2c(c1)CCc1c(C(=O)N3CCCCCC3)noc1-2 | 6.31 µM (active) | – |
| CN(Cc1ccco1)c1nc(-c2cccc(C#N)c2)nc2ccccc12 | 0.1 µM (active) | – |
| CN(C)Cc1ccccc1-c1cncnc1NC1CC1 | 15.8 µM (active) | – |
| CC(=O)Oc1cc(C(C)C)c(OCCN(C)C)cc1C | 3.16 µM (active) | – |
| N[C@H](CCC(=O)N[C@H](CSN=O)C(=O)NCC(=O)O)C(=O)O | inactive | – |
| CCCC(c1cc(C(C)(C)C)c(O)cc1C)c1cc(C(C)(C)C)c(O)cc1C | – | -12.3% [at 2.29 µM] |
| CN(C)S(=O)(=O)c1nc(Cl)c2[nH]cnc2n1 | – | 2.44% [at 11.4 µM] |
| Cc1noc(C)c1-c1nc(NCc2cccs2)c2ccccc2n1 | 0.2 µM (active) | – |
| CCN(CC)c1ccc2c(Cl)cc(=O)oc2c1 | 0.891 µM (active) | – |
| Cc1ccc(CS(=O)(=O)CCC(=O)NCCN2CCCC2)cc1 | inactive | – |
| CSc1ccc(CNc2ccc(C)c(C)c2)cc1 | 0.891 µM (active) | – |
| Clc1ccc(COc2ccccn2)cc1Cl | inactive | – |
| Cc1ccc(S(=O)(=O)N(CCCN2CCCC2=O)Cc2cc3c(C)ccc(C)c3[nH]c2=O)cc1 | inactive | – |
| CCOC(=O)c1sc(N(Cc2ccccc2)C(=O)CN2C(=O)CN(C)C2=O)nc1C | 20 µM (active) | – |
| Cc1ccc2[nH]c(=O)c(NC(N)=S)nc2c1 | 4.47 µM (active) | – |
| COc1ccc(OCc2nnc(SCC(=O)O)n2N)cc1 | inactive | – |

| SMILES | AC50 | activity, negative = inhibition |
| --- | --- | --- |
| CC(=O)c1c(C(C)=O)c(C)n(NC(=O)c2ccccc2Cl)c1C | inactive | – |
| CS(=O)(=O)c1ccccc1-c1nc(-c2cc(C(F)(F)F)cc(C(F)(F)F)c2)no1 | inactive | – |
| COC(=O)C(Cc1c[nH]c2ccccc12)NC(=O)C(C)C (configuration not stated) | inactive | – |
| O=C1C[C@@H](O)[C@@H](O)[C@H]2[C@@H]3C(=O)N(C4CCCCC4)C(=O)[C@@H]3CC[C@H]12 | – | 4% [at 11.4 µM] and -9.85% [at 11.4 µM] and 5.4% [at 11.4 µM] |
| O=C(Nc1ccccc1)N1CCCC2(CCN(C(=O)c3ccco3)CC2)C1 | 20 µM (active) | – |
| CO[C@]1(C2=NCCN2)COc2ccccc2O1 | inactive | – |
| CNc1nc(-c2ccc(N(C)C)cc2)nc2ccccc12 | 0.2 µM (active) | – |
| CN1C(=O)/C(=N\OC(=O)c2cccc3ccccc23)c2ccccc21 | 7.08 µM (active) | – |
| CC(=O)OCC(=O)[C@@]1(O)CC[C@@H]2[C@H]3CCC4=CC(=O)CC[C@]4(C)[C@]3(F)[C@@H](O)C[C@@]21C | inactive | – |
| O=C1CCCC2=C1C(c1ccc(OS(=O)(=O)c3ccc(Cl)cc3)cc1)C1=C(CCCC1=O)O2 | inactive | – |
| COCC(=O)N1CCC2(CC1)CN(c1ccccn1)C2 | inactive | – |
| O=C(c1csnn1)N1CCC[C@@]2(CCN(c3ccccn3)C2)C1 | inactive | – |
| COc1ccc([N+](=O)[O-])cc1NC1C2CC3CC(C2)CC1C3 (configuration not stated) | inactive | – |
| O=c1cnc2cnc(Oc3ccccc3)nc2n1Cc1ccc(F)cc1 | 15.8 µM (active) | – |
| COc1ccc2c(C=Nc3c(C)n(C)n(-c4ccccc4)c3=O)c(O)n(Cc3ccco3)c(=O)c2c1 | inactive | – |
| CCN1CCCC1CNC(=O)C(=O)Nc1ccccc1OC (configuration not stated) | inactive | – |
| COc1ccc(Oc2nc(C)cc(C)c2S(=O)(=O)c2ccc(C)cc2)cc1 | inactive | – |
| COc1cccc(NC(=S)NNC(=O)C(C)n2nc(C)c([N+](=O)[O-])c2C)c1 (configuration not stated) | inactive | – |
| CC(=O)NS(=O)(=O)c1ccc(N)cc1 | – | 4.18% [at 25.6 µM] |
| COC(=O)[C@@]1(Cc2ccc(F)cc2)[C@@H]2C(=CC(=O)[C@H]2CC(=O)C(=O)N2CCCC2)CN1C(=O)c1ccccc1 | inactive | – |
| CN(C)S(=O)(=O)Oc1ccccc1C(=O)Nc1cccc(C(F)(F)F)c1 | 8.91 µM (active) | – |
| CCC(=O)Nc1cc2c(cc1C(=O)c1ccccc1)OCCO2 | 25.1 µM (active) | – |
